Drawing on PubChem BioAssay (NCATS), this text covers outcome, Potency and activity change, negative = cytotoxicity for 37 compounds.

In assay [1] the target is Rap guanine nucleotide exchange factor 3 (Homo sapiens) (UniProt O95398). The assay can be described thus: Confirmatory qHTS for agonist of cAMP-regulated guanine nucleotide exchange factor 3 (EPAC1) (AID 1645881).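 Note: EPAC1 catalysed release of BODIPY-GDP from Rap1B seen as fluorescence loss; nearly all actives have a fitted effect of over 75% in size.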
In assay [2] the target is Rap guanine nucleotide exchange factor 4 (Homo sapiens) (UniProt Q8WZA2). The assay can be described thus: Confirmatory qHTS for agonist of cAMP-regulated guanine nucleotide exchange factor 4 (EPAC2) (AID 1645884).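 Note: nucleotide exchange releases bodipy-GDP from Rap1 and this lowers its fluorescence; nearly all actives have a fitted effect of over 65% in size.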 A general note: In qHTS, concentration-response curves come from the screen itself.
Assay [3] has the same target. The assay can be described thus: Confirmatory qHTS for antagonist of cAMP-regulated guanine nucleotide exchange factor 4 (EPAC2) (AID 1645885). Note: nearly all actives have a fitted effect of over 25% in size. Note: potency is the fitted concentration of half-maximal effect.
The nature of assay [4]: NCATS anti-infectives library activity on HEK293 viability as a counter-qHTS vs the C. elegans viability qHTS (AID 1745854). The procedure, abridged:
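HEK293 cells, 1500 per well, exposed 24 hr at 37C in 5% CO2 to compounds in a 1:5 titration, up to 41.7 uM final. Viability read as CellTiter-Glo luminescence after 10 min at room temperature.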

Assay [5] in a line: NCATS anti-infectives library activity on the primary C. elegans qHTS viability assay (AID 1745855; calls by dose curve; note: potency is the fitted concentration of half-maximal effect). The procedure, abridged:
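Viability is taken from GFP fluorescence of PE254-GFP-FLuc C. elegans imaged by laser cytometry over 7 days. Ten L1 worms per well grow at 21 °C on TOP10 E. coli capsules with titrated compound; levamisole marks toxicity.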

Assay [6] has as its target Rap guanine nucleotide exchange factor 3 (Homo sapiens) (UniProt O95398). The assay can be described thus: Counterscreen qHTS for antagonist of cAMP-regulated guanine nucleotide exchange factor 3 (EPAC1) (AID 1645888).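 Note: fluorescence loss as bound BODIPY-GDP is released from Rap1B.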 The procedure, abridged: (§1)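 Measured: fluorescence of BODIPY-GDP bound to Rap1B, which falls as exchange proceeds. Conditions include 50 uM competing GDP, 5 and 30 min reads, and a later cAMP challenge for antagonist detection.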

Assay [7] shares this target. The assay can be described thus: Counterscreen qHTS for agonist of cAMP-regulated guanine nucleotide exchange factor 3 (EPAC1) (AID 1645889). Note: nearly all actives have a fitted effect of over 40% in size. The procedure, abridged: as §1
Assay [8] can be described thus: Viability counterscreen for antagonist of constitutive androstane receptor (CAR) against the NCATS DSHEA and TCM libraries (AID 1794837).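 Note: compound exposure lasted 24 h before viability reading.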 The procedure, abridged: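 Fluorescence from CellTiter-Fluor reports live-cell protease activity in HepG2-CYP2B6-hCAR cells treated for 24 h with substances alongside 48 uM CITCO.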
(In general: The purpose of a counterscreen is to sort out artefacts and off-target activity.)

Assay [9] in a line: Viability counterscreen for agonist of constitutive androstane receptor (CAR) against the NCATS DSHEA and TCM libraries (AID 1794838). The procedure, abridged: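 In agonist mode, PK11195 is added at 0.75 uM final to HepG2-CYP2B6-hCAR cells dosed with test substances. Cultures incubate 24 h at 37C before a protease-based fluorogenic viability readout.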
Assay [10] deals with Nuclear receptor subfamily 1 group I member 3 (Homo sapiens) (UniProt Q14994). The assay can be described thus: Primary qHTS for agonist of constitutive androstane receptor (CAR) against the NCATS DSHEA and TCM libraries (AID 1794839). Note: potency is the fitted concentration of half-maximal effect. The procedure, abridged:
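Cells stably carrying hCAR and a CYP2B6 reporter (HepG2 background) are seeded and allowed 5 h to adhere. Substances at multiple concentrations are added alongside 0.75 µM PK11195, and luciferase signal is measured after 24 h.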

Inconclusive results are not listed. Entries that show only a call come without a potency. A number with no mark means an inactive call. Calls of active or inactive are those of the source. Unless noted, calls come from the whole dose curve; as a rule, active = well fitted curve in the direction sought with a large enough effect; inconclusive = small, poorly fitted or top-dose-only effect, or another doubt; inactive = no such curve, though single readings can be large; an effect the other way counts as inactive or inconclusive.

Sequence of Nuclear receptor subfamily 1 group I member 3 (Homo sapiens) (Q14994 whole entry, looked up): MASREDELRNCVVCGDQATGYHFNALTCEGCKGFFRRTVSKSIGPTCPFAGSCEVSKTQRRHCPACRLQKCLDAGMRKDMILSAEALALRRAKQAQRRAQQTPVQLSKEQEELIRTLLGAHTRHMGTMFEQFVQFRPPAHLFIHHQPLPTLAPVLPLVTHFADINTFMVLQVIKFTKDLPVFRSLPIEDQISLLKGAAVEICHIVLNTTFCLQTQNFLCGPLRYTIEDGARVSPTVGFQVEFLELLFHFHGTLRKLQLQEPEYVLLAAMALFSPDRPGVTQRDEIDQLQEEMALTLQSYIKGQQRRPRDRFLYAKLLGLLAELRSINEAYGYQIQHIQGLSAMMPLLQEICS
Sequence of Rap guanine nucleotide exchange factor 4 (Homo sapiens) (Q8WZA2 whole entry, looked up): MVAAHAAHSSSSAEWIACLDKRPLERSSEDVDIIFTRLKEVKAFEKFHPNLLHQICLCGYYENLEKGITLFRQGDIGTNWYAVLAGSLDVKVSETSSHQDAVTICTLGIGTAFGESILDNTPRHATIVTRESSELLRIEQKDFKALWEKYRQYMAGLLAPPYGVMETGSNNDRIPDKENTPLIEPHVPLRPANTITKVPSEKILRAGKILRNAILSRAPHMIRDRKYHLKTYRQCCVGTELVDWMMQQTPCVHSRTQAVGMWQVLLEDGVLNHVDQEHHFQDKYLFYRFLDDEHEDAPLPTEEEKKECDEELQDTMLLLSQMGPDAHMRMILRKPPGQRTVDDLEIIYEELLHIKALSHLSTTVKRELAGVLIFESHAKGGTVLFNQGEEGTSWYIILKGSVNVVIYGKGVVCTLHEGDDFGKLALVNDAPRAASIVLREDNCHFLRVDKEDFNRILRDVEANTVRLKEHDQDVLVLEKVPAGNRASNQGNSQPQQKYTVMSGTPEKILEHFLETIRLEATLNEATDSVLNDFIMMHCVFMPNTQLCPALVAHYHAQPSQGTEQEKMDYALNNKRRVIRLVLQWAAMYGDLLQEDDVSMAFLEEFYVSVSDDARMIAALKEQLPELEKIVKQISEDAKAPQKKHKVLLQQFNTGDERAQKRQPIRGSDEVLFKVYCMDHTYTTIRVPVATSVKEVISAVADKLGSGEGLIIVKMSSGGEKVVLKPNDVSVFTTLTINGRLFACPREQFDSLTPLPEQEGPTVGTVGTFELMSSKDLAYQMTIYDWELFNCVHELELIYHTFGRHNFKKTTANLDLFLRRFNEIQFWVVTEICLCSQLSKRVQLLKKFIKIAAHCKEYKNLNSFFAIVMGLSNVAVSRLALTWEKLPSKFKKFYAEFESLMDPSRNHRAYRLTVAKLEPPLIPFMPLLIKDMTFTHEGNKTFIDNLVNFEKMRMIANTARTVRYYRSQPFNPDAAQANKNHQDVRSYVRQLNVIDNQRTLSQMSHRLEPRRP
Sequence of Rap guanine nucleotide exchange factor 3 (Homo sapiens) (O95398 whole entry, looked up): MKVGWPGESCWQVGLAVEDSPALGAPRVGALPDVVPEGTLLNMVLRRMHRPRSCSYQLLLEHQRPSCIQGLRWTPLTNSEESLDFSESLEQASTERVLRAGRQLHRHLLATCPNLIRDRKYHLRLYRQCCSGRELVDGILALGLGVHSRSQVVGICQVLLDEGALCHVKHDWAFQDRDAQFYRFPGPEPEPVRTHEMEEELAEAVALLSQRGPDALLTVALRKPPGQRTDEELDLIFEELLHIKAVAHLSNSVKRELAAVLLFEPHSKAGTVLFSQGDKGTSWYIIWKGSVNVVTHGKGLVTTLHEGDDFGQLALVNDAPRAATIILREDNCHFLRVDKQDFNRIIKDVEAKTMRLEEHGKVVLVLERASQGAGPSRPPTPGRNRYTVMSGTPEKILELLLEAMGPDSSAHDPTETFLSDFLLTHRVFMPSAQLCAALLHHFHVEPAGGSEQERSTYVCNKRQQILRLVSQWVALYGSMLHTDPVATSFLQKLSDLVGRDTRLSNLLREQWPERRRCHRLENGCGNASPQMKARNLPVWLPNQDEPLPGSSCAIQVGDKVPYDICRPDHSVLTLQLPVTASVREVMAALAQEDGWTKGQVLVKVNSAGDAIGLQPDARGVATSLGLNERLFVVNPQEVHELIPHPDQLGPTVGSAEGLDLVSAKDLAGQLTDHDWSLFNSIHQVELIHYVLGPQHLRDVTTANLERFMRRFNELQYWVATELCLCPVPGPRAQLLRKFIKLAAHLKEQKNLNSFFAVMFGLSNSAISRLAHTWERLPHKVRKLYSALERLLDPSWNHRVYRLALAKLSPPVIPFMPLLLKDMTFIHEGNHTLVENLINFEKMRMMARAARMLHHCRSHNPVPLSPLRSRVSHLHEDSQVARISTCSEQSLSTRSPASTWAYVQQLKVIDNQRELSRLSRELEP

For `NC(=O)Oc1ccc(Cc2ccccc2)cc1`, the compound was classed as inactive in assay [1] and in assay [2]. For the same compound, in assay [3], the Potency entry was “inactive”.

Turning to `Cc1c(O)c(=O)ccn1C`, in assay [4], the compound was classed as inactive.

Regarding `C=CC[C@@H]1/C=C(\C)C[C@H](C)C[C@H](OC)[C@H]2O[C@@](O)(C(=O)C(=O)N3CCCC[C@H]3C(=O)O[C@H](/C(C)=C/[C@@H]3CC[C@@H](O)[C@H](OC)C3)[C@H](C)[C@@H](O)CC1=O)[C@H](C)C[C@@H]2OC`, the compound was called inactive in [1], in assay [2] and in [4]. Besides, the Potency in assay [5] was 3.65 µM (active).

With `CC1CC(OC(=O)C(O)c2ccccc2)CC(C)(C)C1` (stereo not drawn), the call in assay [1] and in [2] was inactive.

`O=C(O)c1cc(N=Nc2ccc(O)c(C(=O)O)c2)ccc1O`: the outcome in assay [1] and in assay [2] was inactive.

Regarding `COc1ccc(/C=C/C(=O)O)cc1`, the outcome in [1] and in assay [2] was inactive. In assay [3], the Potency entry was “inactive”.

Turning to `Nc1ccc(N=Nc2ccccc2)c(N)n1`, in [4], the compound was classed as inactive.

Turning to `CC[C@H]1OC(=O)[C@H](C)[C@@H](O[C@H]2C[C@@](C)(OC)[C@@H](O)[C@H](C)O2)[C@H](C)[C@@H](O[C@@H]2O[C@H](C)C[C@H](N(C)C)[C@H]2O)[C@](C)(O)C[C@@H](C)CN(C)[C@H](C)[C@@H](O)[C@]1(C)O`, in assay [4], the call was inactive.

Turning to `CCN(CC)C(=S)S`, the result in assay [4] was inactive.

As for `Oc1ccc(/C=C/c2cc(O)cc(O)c2)cc1`, the call in assay [1], in assay [2], in assay [6], in [7], in assay [4] and in assay [8] was inactive. Also, the call in assay [9] was inactive. The Potency in assay [10] was 31.6 µM (active).

On to `CCOC(=O)Oc1c(OC)cc(C(=O)O[C@@H]2C[C@@H]3CN4CCc5c([nH]c6cc(OC)ccc56)[C@H]4C[C@@H]3[C@H](C(=O)OC)[C@H]2OC)cc1OC`, for which the result in [1] and in assay [2] was inactive.

Regarding `COc1ccc2c(c1)N(C[C@H](C)CN(C)C)c1ccccc1S2`, the call in assay [1] and in assay [2] was inactive. Also, the Potency result in assay [3] is “inactive”.

As for `Nc1nccs1`, the result in assay [4] was inactive.

For the compound `CCCCC(=O)O[C@H]1CC[C@H]2[C@@H]3CCc4cc(O)ccc4[C@H]3CC[C@]12C`, the compound was called inactive in assay [1] and in [2]. The Potency result in [3] was “inactive”.

`COc1cc(NCCCC(C)N)c2ncccc2c1` (stereo not drawn): the compound was called inactive in assay [1], in assay [2] and in assay [6]. Further, the Potency entry in [3] was “inactive”.

With `NCCCC[C@H](N)C(=O)O`, the activity change, negative = cytotoxicity in assay [4] was -19.5% [at 0.334 µM].

Consider `CSc1nc2cc(Oc3cccc(Cl)c3Cl)c(Cl)cc2[nH]1`, for which the call in assay [1] and in [2] was inactive.

For the compound `CC(C)[C@@H](C)/C=C/[C@@H](C)[C@H]1CC[C@H]2/C(=C/C=C3\C[C@@H](O)CC[C@@H]3C)CCC[C@]12C`, the outcome in assay [1] and in assay [2] was inactive.

In the case of `C=CC(C)(O)CC/C=C(\C)CCC=C(C)C` (stereo not drawn), the outcome in [1] and in [2] was inactive. The Potency in [3] is 44.1 µM (active).

Turning to `O=C(NNCS(=O)(=O)O)c1ccncc1`, the call in assay [1] and in assay [2] was inactive. In addition, the Potency result in assay [3] was “inactive”.

For `O=C(Nc1ccc(O)cc1)c1ccccc1O`, the result in [4] was inactive.

For the compound `C=C1CC[C@H](O)C/C1=C\C=C1/CCC[C@]2(C)[C@@H]([C@H](C)CCCC(C)C)CC[C@@H]12`, the result in [8] and in [9] was inactive.

In the case of `CC(=O)N=c1sc(S(N)(=O)=O)nn1C`, the compound was called inactive in assay [4].

As for `CC[C@H](CC[C@@H](C)[C@H]1CC[C@H]2[C@@H]3CC=C4C[C@@H](O)CC[C@]4(C)[C@H]3CC[C@]12C)C(C)C`, the outcome in assay [8] and in [9] was inactive.

Consider `COC1=C(OC)C(=O)C(C/C=C(\C)CC/C=C(\C)CC/C=C(\C)CC/C=C(\C)CC/C=C(\C)CC/C=C(\C)CC/C=C(\C)CC/C=C(\C)CC/C=C(\C)CCC=C(C)C)=C(C)C1=O`, for which the compound was classed as inactive in [8] and in assay [9]. For the same compound, the Potency result in assay [10] is “inactive”.

Consider `CCCCCCCCCCCC(=O)OCC(O)CO` (stereo not drawn), for which the result in assay [8] and in assay [9] was inactive. Also, in assay [10], the Potency result is “inactive”.

In the case of `Nc1ncnc2c1ncn2[C@H]1CC[C@@H](CO)O1`, the compound was called inactive in [4].

As for `CC(C)c1nc(N(C)S(C)(=O)=O)nc(-c2ccc(F)cc2)c1/C=C/C(O)CC(O)CC(=O)O` (stereo not drawn), in assay [4], the compound was classed as inactive.

For the compound `CCCC(CCC)C(=O)OC1C[C@H]2CC[C@@H](C1)[N+]2(C)C` (stereo partly drawn), the compound was classed as inactive in assay [4].

For `C=C1[C@H](CO)[C@@H](O)C[C@@H]1n1cnc2c(=O)[nH]c(N)nc21`, in assay [4], the result was inactive.

`CC/C=C\C/C=C\C/C=C\C/C=C\C/C=C\CCCC(=O)O`: the result in assay [8] and in [9] was inactive.

Regarding `Cc1ncc(C[n+]2csc(CCO)c2C)c(N)n1`, the compound was classed as inactive in assay [8] and in assay [9]. In addition, in assay [10], the Potency entry was “inactive”.

Consider `O=C1c2c(O)cccc2[C@H]([C@@H]2O[C@H](CO)[C@@H](O)[C@H](O)[C@H]2O)c2cc(CO)cc(O)c21`, for which the call in assay [4] was inactive.

Consider `CNC(=O)[C@H](Cc1c[nH]c2ccccc12)NC(=O)[C@@H](CC(=O)NO)CC(C)C`, for which, in assay [4], the compound was called inactive. The Potency result in [5] is “inactive”.

Turning to `Oc1cccc(O)c1O`, the call in assay [8] and in [9] was inactive. For the same compound, in assay [10], the Potency result was “inactive”.

Turning to `CC/C=C\C/C=C\C/C=C\CCCCCCCC(=O)O`, the outcome in assay [8] and in assay [9] was inactive. Besides, the Potency entry in assay [10] is “inactive”.

For the compound `C=C1CC[C@H](O)CC1=C/C=C1\CCC[C@]2(C)[C@@H]([C@H](C)/C=C/[C@H](C)C(C)C)CC[C@@H]12`, the call in assay [8] and in assay [9] was inactive. Further, the Potency result in assay [10] was “inactive”.
